40 compounds from the supplement of paper PMC4723716 can be followed below.

This assay has as its system Plasmodium falciparum NF54 stage V gametocytes. Kind of assay: viability index relative to DMSO control (fraction); higher = less gametocyte killing. The conditions noted are these: 2.5 µM, incubation time: 72 h. The procedure, abridged: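 Compound at 2.5 µM was incubated for 72 hr at 37°C under low oxygen with P. falciparum NF54 stage V gametocytes (0.75% gametocytemia, 1.25% hematocrit, 10 µl, serum-free screening medium) in 1,536-well plates. Staining used 3 µl of 2.5 µM MitoTracker Red CMXRos plus 0.13% saponin for one to two hours, and red particles of 20–70 µm2 were counted in one imaged field per well. Each viability index is that count relative to the plate mean of solvent-only wells.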

Where [1] appears, read: library set: Broad Institute DOS.
Setting [2] is: library set: Broad Institute Blood Stage.

Molecules are shown by their SMILES. ± gives the uncertainty stated by the source. Over roughly 9,900 compounds, “viability index relative to DMSO control” has its median near 1; the lowest 2% begin near 0.85. The sample as a whole holds a higher share of the lowest values than the screen did.

Take `CC(C)NC(=O)Nc1cccc2c1O[C@@H](CN(C)C(=O)Nc1ccccc1)[C@@H](C)CN([C@H](C)CO)C2=O`: under setting [1], the viability index is 1.1 ± 0.11.

Compound `C[C@@H]1CN([C@H](C)CO)C(=O)CCCn2cc(nn2)CO[C@H]1CN(C)C(=O)Nc1cccc2ccccc12` returned a viability index under setting [1] of 0.99 ± 0.023.

Regarding `C[C@@H]1CN([C@@H](C)CO)C(=O)c2cc(NC(=O)C3CC3)ccc2O[C@H]1CN(C)S(=O)(=O)c1ccccc1`, the viability index under setting [1] was 0.9821 ± 0.0066.

Consider `CC(C)NC(=O)Nc1cccc2c1O[C@H](CN(C)C(=O)Nc1ccccc1)[C@@H](C)CN([C@H](C)CO)C2=O`, for which the viability index under setting [1] turned out to be 0.975 ± 0.13.

Regarding `COc1ccc(S(=O)(=O)Nc2ccc3c(c2)C(=O)N([C@H](C)CO)C[C@H](C)[C@@H](CN(C)Cc2ccc(C(F)(F)F)cc2)OCCCC[C@H](C)O3)cc1`, under setting [1], the viability index was found to be 1.07 ± 0.051.

As for `CC(C)NC(=O)Nc1cccc2c1O[C@H](CN(C)C(=O)Nc1ccccc1)[C@H](C)CN([C@H](C)CO)C2=O`, under setting [1], the viability index amounted to 1.03 ± 0.09.

Compound `NCC[C@H]1CC[C@@H](NC(=O)Cc2ccncc2)[C@H](CO)O1` gave a viability index under setting [1] of 1.091 ± 0.0072.

Regarding `COc1ccc(S(=O)(=O)N(C)C[C@@H]2Oc3c(NC(=O)c4nc5ccccc5s4)cccc3C(=O)N([C@@H](C)CO)C[C@H]2C)cc1`, the viability index under setting [1] was 0.979 ± 0.043.

Turning to `CC(C)NC(=O)Nc1cccc2c1O[C@@H](CN(C)C(=O)Nc1ccccc1)[C@H](C)CN([C@H](C)CO)C2=O`, the viability index under setting [1] amounted to 1.05 ± 0.17.

With `CC(C)NC(=O)Nc1cccc2c1O[C@H](CN(C)C(=O)Nc1ccccc1)[C@H](C)CN([C@@H](C)CO)C2=O`, under setting [1], the viability index amounted to 0.692 ± 0.19.

Compound `COc1ccccc1-c1ccc2c(c1)[C@@H]1[C@@H](CCN1C(=O)C1CCC1)[C@H](CO)N2` came in with a viability index under setting [1] of 0.655 ± 0.025.

On to `Cc1ccccc1-c1ccc([C@@H]2[C@@H]3CN(Cc4cocn4)C[C@H]2N3)cc1`, for which, under setting [1], the viability index amounted to 0.949 ± 0.05.

Compound `CCS(=O)(=O)Nc1ccc2c(c1)C(=O)N(C)[C@H]1CC[C@H](CC(=O)NCCCN3CCOCC3)O[C@@H]1CO2` had a viability index under setting [1] of 1.03 ± 0.07.

Consider `C[C@@H]1CN([C@@H](C)CO)C(=O)c2cccc(NC(=O)Nc3ccccc3)c2O[C@@H]1CN(C)C(=O)Nc1ccccc1`, for which the viability index under setting [2] was determined as 0.703 ± 0.052.

For the compound `C/C=C/c1ccc2n(c1=O)C[C@@H]1[C@@H](CO)[C@H](C(=O)NCC)N(Cc3cccc(F)c3)[C@H]21.C/C=C\c1ccc2n(c1=O)C[C@@H]1[C@@H](CO)[C@H](C(=O)NCC)N(Cc3cccc(F)c3)[C@H]21`, under setting [1], the viability index is 0.99 ± 0.091.

For `CNC(=O)C[C@@H]1CC[C@@H]2[C@H](COC[C@@H](O)CN2Cc2ccccc2F)O1`, the viability index under setting [1] was 1.08 ± 0.086.

Regarding `CN1CCN(C(=O)C[C@@H]2CC[C@H]3[C@H](COc4ccc(NC(=O)C5CCOCC5)cc4C(=O)N3C)O2)CC1`, the viability index under setting [1] came out at 1.05 ± 0.029.

In turn, `COc1ccc(S(=O)(=O)N(C)C[C@H]2Oc3c(NC(=O)Nc4cccc5ccccc45)cccc3C(=O)N([C@@H](C)CO)C[C@H]2C)cc1` displayed a viability index under setting [2] of 0.767 ± 0.035.

As to `CC(C)NC(=O)Nc1cccc2c1O[C@H](CN(C)C(=O)Nc1ccccc1)[C@@H](C)CN([C@@H](C)CO)C2=O`, the viability index under setting [1] was determined as 1.09 ± 0.07.

As to `N#Cc1ccc(-c2ccc3c(c2)[C@H]2[C@H](CCN2C(=O)C2CCCCC2)[C@H](CO)N3)cc1`, under setting [1], the viability index was determined as 1.11 ± 0.057.

Turning to `COc1ccccc1-c1ccc2c(c1)[C@H]1[C@H](CCN1C(=O)C1CCC1)[C@@H](CO)N2`, the viability index under setting [1] is 0.865 ± 0.097.

In turn, `COc1ccc(S(=O)(=O)N(C)C[C@H]2Oc3c(NC(=O)c4nc5ccccc5s4)cccc3C(=O)N([C@H](C)CO)C[C@H]2C)cc1` came in with a viability index under setting [1] of 1.03 ± 0.022.

On to `Cc1ccc(S(=O)(=O)Nc2ccc3c(c2)C(=O)N([C@@H](C)CO)C[C@@H](C)[C@@H](CN(C)S(=O)(=O)c2cccs2)OCCCC[C@@H](C)O3)cc1`, for which the viability index under setting [1] is 1.13 ± 0.23.

Turning to `CC(C)NC(=O)Nc1cccc2c1O[C@@H](CN(C)C(=O)Nc1ccccc1)[C@@H](C)CN([C@@H](C)CO)C2=O`, the viability index under setting [1] turned out to be 1.04 ± 0.011.

Regarding `C[C@@H]1CN([C@@H](C)CO)C(=O)c2cccc(NC(=O)Nc3ccccc3)c2O[C@@H]1CN(C)C(=O)Nc1ccc(F)cc1`, the viability index under setting [2] is 0.727 ± 0.041.

In the case of `CN1C(=O)c2cc(NC(=O)C3CCOCC3)ccc2OC[C@@H]2O[C@H](CC(=O)NCc3ccccc3F)CC[C@H]21`, the viability index under setting [1] was 1.04 ± 0.032.

`O=C(CN1CCOCC1)N1CC(=O)N2[C@H](C1)[C@H](c1ccc(C3=CCCCC3)cc1)[C@@H]2CO` yielded a viability index under setting [1] of 1.02 ± 0.035.

Consider `CCc1cnc(N2[C@H](C#N)[C@@H](c3ccc(-c4cccc(F)c4)cc3)[C@@H]2CO)s1`, for which the viability index under setting [1] came to 1.12 ± 0.11.

On to `C[C@H](CO)N1C[C@H](C)[C@H](CN(C)C(=O)Nc2ccccc2C(F)(F)F)OCc2cnnn2CCCC1=O`, for which the viability index under setting [1] came out at 1.03 ± 0.014.

Under setting [1], `COc1ccc(NC(=O)Nc2cccc3c2O[C@@H](CN(C)Cc2ccc(C(=O)O)cc2)[C@@H](C)CN([C@@H](C)CO)C3=O)cc1` returned a viability index of 0.95 ± 0.17.

As to `COc1ccc(NC(=O)Nc2cccc3c2O[C@@H](CN(C)Cc2ccc(C(=O)O)cc2)[C@H](C)CN([C@@H](C)CO)C3=O)cc1`, the viability index under setting [1] amounted to 0.978 ± 0.065.

As to `COc1ccc(NC(=O)N(C)C[C@H]2Oc3c(NC(=O)Nc4ccccc4)cccc3C(=O)N([C@@H](C)CO)C[C@H]2C)cc1`, the viability index under setting [2] amounted to 0.724 ± 0.05.

Turning to `CC(C)[C@H]1C(=O)N[C@H](c2cccc(Cl)c2)C/C=C/C[C@H](C)Oc2ccccc2C(=O)N1C.CC(C)[C@H]1C(=O)N[C@H](c2cccc(Cl)c2)C/C=C\C[C@H](C)Oc2ccccc2C(=O)N1C`, the viability index under setting [1] came out at 0.9865 ± 0.0032.

Under setting [1], `C[C@H](CO)N1C[C@H](C)[C@@H](CN(C)Cc2ccc(Oc3ccccc3)cc2)Oc2c(NC(=O)CCC(F)(F)F)cccc2C1=O` showed a viability index of 0.888 ± 0.11.

Under setting [1], `C[C@@H]1CN([C@H](C)CO)C(=O)c2cccc(NS(C)(=O)=O)c2O[C@@H]1CN(C)Cc1ccc(-c2ccccc2)cc1` displayed a viability index of 1.02 ± 0.028.

In turn, `C[C@H](CO)N1C[C@H](C)[C@H](CN(C)Cc2ccc(-c3ccccc3)cc2)Oc2c(NS(C)(=O)=O)cccc2C1=O` registered a viability index under setting [1] of 0.827 ± 0.011.

Under setting [1], `C[C@@H]1CN([C@@H](C)CO)C(=O)c2cccc(NS(C)(=O)=O)c2O[C@H]1CN(C)Cc1ccc(-c2ccccc2)cc1` gave a viability index of 1.01 ± 0.029.

For `C[C@H]1CN([C@@H](C)CO)C(=O)c2cccc(NS(C)(=O)=O)c2O[C@@H]1CN(C)Cc1ccc(-c2ccccc2)cc1`, the viability index under setting [1] was found to be 1 ± 0.078.

On to `C[C@H](CO)N1C[C@H](C)[C@@H](CN(C)Cc2ccccc2)Oc2c(NC(=O)Cc3cn(C)c4ccccc34)cccc2C1=O`, for which the viability index under setting [1] stood at 0.744 ± 0.038.

`CO[C@H](CN(C)S(=O)(=O)c1ccc(C)cc1)[C@H](C)CN(C(=O)Nc1ccccc1F)[C@H](C)CO` showed a viability index under setting [1] of 1.06 ± 0.026.
